Screens deposited in PubChem BioAssay by several laboratories.
Autofluor counter = compound fluorescence in toxin protease inhibitor counterscreen. compound autofluorescence counterscreen, microsphere flow cytometry; active compounds read high. fluorescence intensity (test concentration not listed). 3.1% of 360,000 active. AID 624483; in the data active means fluorescence intensity above about 16000; inconclusive means no clear call, values can overlap the other calls
BoNT A protease = inhibitors of Botulinum neurotoxin A light chain protease; multiplex microsphere protease substrate cleavage, flow cytometry; inhibition, % at 10 µM; 0.17% of 360,000 active; AID 588499; further: plate controls were buffer without enzyme for full effect and enzyme alone for no effect
BoNT F protease = inhibitors of Botulinum neurotoxin F light chain protease | inhibition, % at 10 µM | Multiplex microsphere protease cleavage assay, flow cytometry | AID 588497 | 0.22% of 360,000 active; in the data active means inhibition above about 35%, passing the limit was not always enough; inconclusive means no clear call, values can overlap the other calls; further: plate controls were buffer without enzyme for full effect and enzyme alone for no effect
SARS 3CLpro inh = SARS-CoV 3CLpro protease inhibition. P0C6X7. recombinant SARS-CoV 3CLpro, quenched FRET peptide cleavage. inhibition, % at 6 µM. 0.14% of 290,000 active; in the data active means inhibition above about 12%
Anthrax LF inh2 = anthrax lethal factor protease inhibition. multiplex microsphere protease cleavage assay, LF. P15917. 0.12% of 360,000 active. inhibition, % at 10 µM. AID 588501; further: plate controls were buffer without enzyme for full effect and enzyme alone for no effect
Target sequence (P15917 whole entry, looked up): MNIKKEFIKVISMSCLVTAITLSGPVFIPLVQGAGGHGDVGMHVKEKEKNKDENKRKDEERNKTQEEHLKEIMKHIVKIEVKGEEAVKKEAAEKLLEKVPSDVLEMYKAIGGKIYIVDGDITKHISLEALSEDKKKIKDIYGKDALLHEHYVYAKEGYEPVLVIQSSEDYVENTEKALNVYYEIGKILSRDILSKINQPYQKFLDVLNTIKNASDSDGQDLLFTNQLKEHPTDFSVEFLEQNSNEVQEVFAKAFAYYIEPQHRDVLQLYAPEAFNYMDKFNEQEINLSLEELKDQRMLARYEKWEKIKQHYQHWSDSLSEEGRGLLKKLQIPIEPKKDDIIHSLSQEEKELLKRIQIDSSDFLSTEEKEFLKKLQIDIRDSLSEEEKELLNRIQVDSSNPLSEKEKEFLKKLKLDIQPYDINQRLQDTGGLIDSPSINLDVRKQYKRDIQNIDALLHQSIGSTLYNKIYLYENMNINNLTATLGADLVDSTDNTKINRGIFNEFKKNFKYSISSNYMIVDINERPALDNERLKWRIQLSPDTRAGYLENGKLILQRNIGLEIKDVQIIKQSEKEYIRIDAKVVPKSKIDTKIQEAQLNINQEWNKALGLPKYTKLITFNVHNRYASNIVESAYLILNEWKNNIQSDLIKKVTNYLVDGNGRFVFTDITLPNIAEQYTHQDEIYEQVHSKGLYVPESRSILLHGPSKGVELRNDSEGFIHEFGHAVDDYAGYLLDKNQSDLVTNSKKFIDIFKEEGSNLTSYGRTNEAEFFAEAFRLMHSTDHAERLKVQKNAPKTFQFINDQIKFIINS
* marks the source's active call; other numbers are inactive results; ? = inconclusive; . = not tested or not shown. A selection: hits, their analogues and other compounds. The true share with any hit is near 3.5%. Unless noted, no stated cut-off is given here; in the data, active means inhibition above about 30%; inconclusive means no clear call, values can overlap the other calls; inactive means below that.

SMILES | Autofluor counter | BoNT A protease | BoNT F protease | SARS 3CLpro inh | Anthrax LF inh2
COc1ccc(CNC(=O)C2CCCN2CCc2ccccc2)cc1OC (centres undefined) | 4681 | -1 | -1 | 0 | -7
COc1ccc2nc(NC(=O)CN(c3ccc(C)cc3)S(=O)(=O)c3c(C)nn(C)c3C)sc2c1 | 20805* | -4 | -6 | -1 | -4
O=C(NCCN1CCN(c2ccccc2F)CC1)c1ccc2nc3ccccc3c(=O)n2c1 | 3827 | 0 | 2 | 0 | -2
O=C(O)c1ccc(NC(=S)NC(NC(=O)c2ccco2)C(Cl)(Cl)Cl)cc1 (centres undefined) | 25206* | -4 | -9 | -3 | -5
COc1ccc(N2CCN(C(=O)CSc3nnc4c(C)cc5cc(C)ccc5n34)CC2)cc1 | 23987* | -1 | -4 | 6 | -1
N=c1oc2ccc3ccccc3c2cc1-c1nc(-c2ccccc2)cs1 | 7671 | 34* | 23 | 4 | 32*
Cc1cccc(C)c1OCc1nnc(SCC(=O)Nc2nccs2)o1 | 5818 | -1 | -8 | 3 | -1
COc1cc2cc(C(c3nnnn3Cc3ccc(F)cc3)N3CCCCCC3)c(=O)[nH]c2cc1OC (centres undefined) | 18413* | ? | 0 | 2 | 5
Cc1ccc(C(O)c2ccncc2)cc1 (centres undefined) | 17116* | 8 | 9 | 1 | -13
O=C(NC1(C(F)(F)F)NC(=O)N(Cc2cccnc2)C1=O)c1ccncc1 (centres undefined) | 13028 | 0 | 0 | 1 | -1
CCOC(=O)CSC1=C(C#N)C(c2ccco2)C(C(=O)Nc2cccc(C(F)(F)F)c2)=C(C)N1 (centres undefined) | 25424* | -6 | -8 | 4 | -1
CCOCCCN1C(=O)CN(C2CCCCC2)C(=O)C1c1ccc(OC)c(OC)c1 (centres undefined) | 10813 | 0 | 5 | -4 | 3
O=C(COc1ccc(Cl)cc1Cl)NC(=O)N1CCOCC1 | 16969* | -2 | -1 | -2 | 0
Cc1noc(NS(=O)(=O)c2ccc(N/C=C/C(=O)c3ccncc3)cc2)c1C | 16425* | ? | 0 | 4 | -2
O=C(Nc1cnn(Cc2c(Cl)cccc2Cl)c1)c1ccc([N+](=O)[O-])cc1 | 4341 | 0 | ? | 2 | 0
Cc1cc(C(=O)COC(=O)c2cccc(S(=O)(=O)N(C)C)c2)c(C)n1CC1CCCO1 (centres undefined) | 5353 | 3 | -1 | . | 0
COCCCNC(=O)CS(=O)(=O)Cc1nc(-c2cccc(OC)c2)oc1C | 20516* | -3 | -4 | 0 | 1
COCC(=O)NC1CCN(C(=O)Nc2ccc(Br)cc2)CC1 | 16587* | -1 | -3 | 3 | -6
O=C(NCC1(O)CCCCC1)C1CCC(=O)N(Cc2ccccc2F)C1 (centres undefined) | 5808 | 3 | 4 | -1 | 6
O=c1nc(/C=C/c2cc([N+](=O)[O-])ccc2Cl)cc(C(F)(F)F)[nH]1 | 22027* | 3 | 3 | -1 | 0
COc1cc(OC)c(C(=O)Nc2cccc3ccccc23)cc1OC | 3597 | 0 | 4 | -1 | -1
CCOCCCN(Cc1ccco1)S(=O)(=O)c1csc(C(N)=O)c1 | 6409 | -2 | 1 | -1 | -6
CC(C)C[C@H]1COc2cc(N3CCN(C)CC3)ccc2S(=O)(=O)N1 | 4193 | 0 | 0 | . | 4
Cc1cc(C)nc(/N=C2\NC(=O)CC(C(=O)O)N2CCc2c[nH]c3ccccc23)n1 (centres undefined) | 6756 | -2 | -12 | 6 | -11
CCOC(=O)C1CCN(C(=O)Cc2c(F)cccc2Cl)CC1 | 10285 | 0 | 1 | 1 | 2
SMILES | Autofluor counter | BoNT A protease | BoNT F protease | SARS 3CLpro inh | Anthrax LF inh2
CCOC(=O)N1CCN(C(=O)CN(Cc2ccc(Cl)cc2)S(=O)(=O)c2ccc(C)cc2)CC1 | 24719* | -4 | -6 | 5 | -2
Cc1ccc(COc2coc(CO)cc2=O)cc1 | 5441 | 0 | 5 | 0 | -2
CC(C)(C)c1cc(C(=O)Nc2cccc3ccccc23)ccn1 | 6897 | -1 | -8 | 2 | 9
COc1cccc(C(=O)Nc2ccc(S(=O)(=O)N3CCN(C)CC3)cc2)c1 | 3250 | 2 | -13 | -2 | -6
O=S(=O)(Nc1ccc(-c2nc3ccccc3o2)cc1)c1ccccc1 | 23226* | ? | -7 | 4 | -3
Cc1nn(Cc2ccc(Cl)c(Cl)c2)c(C)c1NC(=O)c1cc(-c2ccco2)on1 | 21457* | -2 | -4 | 2 | -1
C=CCn1c(O)c(C(CC)=NCCCO)c(=O)[nH]c1=O | 3273 | -1 | -3 | 1 | 2
CCOc1cc(C(=O)OCC(=O)c2c(N)n(C)c(=O)n(C)c2=O)cc(OCC)c1OCC | 22161* | 1 | 2 | -5 | 2
O=C(OCCN1C(=O)c2cccc3c(N4CCOCC4)ccc(c23)C1=O)c1ccc(Cl)cc1Cl | 4710 | 51* | 19 | 2 | 24
CSc1ccc(S(=O)(=O)N2CCC(C(=O)NCCCn3ccnc3)CC2)cc1 | 6478 | -1 | -2 | 2 | 0
N#C/C(=C\c1ccc[nH]1)S(=O)(=O)c1ccccc1 | 16572* | -2 | -5 | 7 | -2
Cc1ccc(CN(Cc2ccccn2)C(=O)Nc2ccc(C)c(C)c2)cc1 | 3961 | -1 | 7 | 1 | 6
CC1CCCN(c2nc3nonc3nc2N2CCCC(C)C2)C1 (centres undefined) | 2918 | -1 | 3 | -3 | -6
CCCCC(=O)Nc1c2c(nn1-c1cccc(C)c1C)CS(=O)(=O)C2 | 3757 | -3 | -8 | -1 | -3
O=C1/C(=C/c2cccc([N+](=O)[O-])c2)CCc2ccccc21 | 2014 | 2 | 16 | 2 | -4
CCC(C)NS(=O)(=O)c1ccc(S(=O)(=O)N2CCCC3(CCCCC3)C2)cc1 (centres undefined) | 21732* | 2 | 0 | 3 | -5
O=C(Nc1cccc(F)c1)C1CCCN1S(=O)(=O)c1cccc2cccnc12 (centres undefined) | 5537 | 0 | 4 | -3 | 4
CCC(C)NC(=O)c1c(C)cc(=O)oc1C (centres undefined) | 20515* | -2 | -1 | 5 | 0
O=C(CCC1CCCCC1)NNC(=O)NC12CC3CC(CC(C3)C1)C2 | 23967* | ? | 0 | -7 | 0
O=C1C(c2ccc(F)cc2)N(Cc2ccc3c(c2)OCO3)C(=O)CN1C1CCCCC1 (centres undefined) | 20863* | -1 | -1 | 3 | -6
COC(=O)c1c(NC(=O)Cc2ccccc2)sc(C)c1C | 2470 | 0 | -1 | 5 | -1
CC1CCN(S(=O)(=O)c2ccc(S(=O)(=O)N3CCCN(Cc4ccccc4)C3)cc2)CC1 | . | . | . | 2 | .
O=C(NCCCN1CCOCC1)c1c(F)c(F)c(F)c(F)c1F | 6552 | -1 | -4 | 5 | -2
COc1ccc(C2C(C#N)=C(N)N(N(C)C)C3=C2C(=O)CCC3)cc1 (centres undefined) | 3857 | 4 | 57* | 1 | -2
CCCSc1nc2c(c(=O)n(C)c(=O)n2C)n1C | 3002 | -8 | -4 | 0 | -8
SMILES | Autofluor counter | BoNT A protease | BoNT F protease | SARS 3CLpro inh | Anthrax LF inh2
O=C(C1CC1)N(Cc1ccco1)c1nc(-c2ccccc2)cs1 | 23051* | -2 | -6 | -3 | -1
CCCCc1c(-c2ccccc2OC)ncn1Cc1ccc(-c2ccccc2)cc1 | 4759 | -1 | -6 | . | -1
Clc1ccc(CNc2ccc(CNc3ncn[nH]3)cc2)cc1 | 9836 | 0 | -5 | 4 | -1
Fc1ccc(-c2cc(C(F)(F)F)nc(-n3cncn3)n2)cc1 | 21601* | -3 | -4 | -3 | 0
CCOc1ccccc1-n1nnnc1SCc1nc2ccccc2s1 | 17496* | -4 | -8 | 2 | -3
CC(=O)Nc1ccc(C(=O)N/N=C/c2ccncc2)cc1 | 2875 | 1 | 7 | -1 | -1
